# Sampled rows, rich in hits. Any-hit rate of the full collection: about 4.4%.
# ALOX12 inhib – 12-hLO (ALOX12) enzyme inhibition. purified 12-hLO, xylenol orange hydroperoxide absorbance. Potency, µM (series often up to 57.1 µM), without a hit: at the highest dose activity change, negative = inhibition, hits mostly inhibitors. hit rate 0.12% among 150,000; also: potency is read from the fitted curve at half-maximal effect; % is scaled to controls: 0 for no effect and ±100 for the full control effect; nearly all actives have a fitted effect of over 55% in size
#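 Hydroperoxide formation by human 12-lipoxygenase from 40 uM arachidonic acid was followed colorimetrically via ferric-xylenol orange complex, using the 573/405 nm absorbance ratio. Enzyme concentration was 150 nM, with 30 min reaction at room temperature.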
# HPGD block – blocks human HPGD enzyme activity | P15428 | purified HPGD, NADH fluorescence kinetic, PGE2 substrate | Potency, µM, for inactives: at the highest dose activity change, negative = inhibition, hits mostly inhibitors | hit rate 4.3% among 150,000 | AID 894; active = well fitted inhibition curve with a large enough effect, not every such curve was filed as active; inconclusive = small, poorly fitted or top-dose-only effect, or another doubt; inactive = no such curve, though single readings can be large or run the other way; also: potency is read from the fitted curve at half-maximal effect; % is scaled to controls: 0 for no effect and ±100 for the full control effect
# Target sequence (P15428 whole entry, looked up): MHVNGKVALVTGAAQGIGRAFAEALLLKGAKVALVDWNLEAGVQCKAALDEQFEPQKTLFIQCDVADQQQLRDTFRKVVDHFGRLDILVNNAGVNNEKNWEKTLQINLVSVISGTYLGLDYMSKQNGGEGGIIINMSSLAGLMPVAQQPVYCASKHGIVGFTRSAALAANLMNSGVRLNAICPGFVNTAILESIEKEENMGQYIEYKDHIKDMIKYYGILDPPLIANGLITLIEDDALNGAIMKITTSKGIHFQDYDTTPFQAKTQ
#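 20 nM HPGD preincubated 15 min at room temperature with compound in 50 mM Tris-HCl pH 8, 0.01% Tween 20. Started with 1 mM NAD+ and 30 uM prostaglandin E2; NADH fluorescence (360/450 nm) read 5 times over 30-s intervals, last minus first.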
# p53ts 32C kill – cytotoxicity in p53ts cells at permissive temperature; hit rate 0.93% among 130,000; AID 924; Potency, µM (titrated, usually from 46.1 µM), without a hit: top-dose activity change, negative = cytotoxicity, hits mostly cytotoxic; H1299-p53A138V at 32C, ATP luminescence viability, 24 h;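 also: potency is read from the fitted curve at half-maximal effect; 0% = DMSO and -100% = full killing by reference compound; nearly all actives have a fitted effect of over 55% in size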
#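 H1299-p53 A138V cells (temperature-sensitive p53) exposed 24 h to up to 46 uM compound at 32C, where p53 is wild-type in conformation. Viability read as ATP luminescence and normalised to DMSO and 100 uM tamoxifen. AC50 fitted with the Hill equation.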
# p53ts 39C tox – kills p53ts cells at the nonpermissive temperature; H1299-p53A138V viability at 39C, ATP luminescence, 24 h; Potency, µM (series often up to 46.1 µM), without a hit: top-dose activity change, negative = cell killing, usual class: cytotoxic; hit rate 1.5% among 130,000; AID 902; also: potency is read from the fitted curve at half-maximal effect; % is scaled to controls: 0 for no effect and ±100 for the full control effect; nearly all actives have a fitted effect of over 55% in size
# HPGD inh conf – human HPGD enzyme inhibition, confirmation | Potency, µM (doses to about 57.1 µM), without a hit: top-dose activity change, negative = inhibition, hits mostly inhibitors | hit rate 90% among 90 | recombinant HPGD, NADH fluorescence, PGE2 substrate | shares compounds with HPGD block; calls by dose curve
# * marks the source's active call; other numbers are inactive results; ? = inconclusive; . = no result given; [ ] = dose if it differs, or a comment. Unless noted, calls follow the shape of the dose curve; as a rule, active = well fitted curve in the direction sought with a large enough effect; inconclusive = small, poorly fitted or top-dose-only effect, or another doubt; inactive = no such curve, though single readings can be large; an effect the other way counts as inactive or inconclusive.
SMILES,ALOX12 inhib,HPGD block,p53ts 32C kill,p53ts 39C tox,others
N#CCCSC(=S)[C@H]1CCCC1=N,0%[11.4 µM],-8%,-1%[9.22 µM],-2%[9.22 µM],
CC(OC(=O)Cc1ccc(Cl)cc1)C(=O)NCCC1=CCCCC1 (stereo not drawn),-4%,-14%,.,.,
CC(C)CN(CCCNC(=O)c1cc(-c2ccc(Br)s2)nc2ccccc12)CC(C)C,.,.,8%,5%,
CC(C)(C)C(=O)NCCc1nc2ccccc2n1CCCCOc1ccc(Cl)cc1,.,.,6%,32µM*,
CN(C)C(=O)c1ccc(-c2nc(N(C)C)c3ccccc3n2)cc1,2%,0.32µM*,-25%,?,HPGD inh conf=2.5µM*
COc1ccc(NC(=O)Nc2ccccc2OCc2cc(=O)n3ccccc3n2)c(OC)c1,.,.,?,16µM*,
COCCNC(=O)c1cc2oc3ccccc3c2n1C,6%,1.4µM*,.,.,HPGD inh conf=1.6µM*
CC(C)(C)c1ccc(-c2nc(SCCCOc3ccccc3)n3[nH]c(=O)cc3n2)cc1,.,.,7%,20µM*,
COc1cccc(/C=N/Nc2ncnc(Cl)c2N)c1O,-2%,-10%,.,.,
CCOC(=O)c1ccc(NC(=O)CSc2nc(C)c(Cc3ccccc3)c(=O)[nH]2)cc1,.,.,23%,-10%,
O=c1c2ccccc2sn1-c1cc(S(=O)(=O)N2CCOCC2)ccc1N1CCCC1,0.5µM*,0.22µM*,.,.,HPGD inh conf=2.5µM*
COc1cccc(NC(=O)c2ccc3c(c2)N(CC(=O)N2CCCCC2)C(=O)C(C)(C)O3)c1,-9%,-6%,-3%,5%,
Cc1ccc(NC(N)=S)cc1C,-4%,-9%,.,.,
OC[C@H]1O[C@@H](n2cnc3c(NCCc4ccccc4)ncnc32)[C@H](O)[C@H]1O,-2%,-3%,11%,-12%,
COC(=O)c1ccccc1NC(=O)c1sc(=S)n(C)c1N,-10%,22µM*,0%,3%,
CNC(=O)[C@@H]1O[C@@H](n2cnc3c(NCc4ccc(N)cc4)ncnc32)[C@@H](O)[C@H]1O,-2%,.,15%,16%,
COc1cc(-c2nc3ccccc3s2)ccc1O,-11%,?,.,.,
Oc1ccccc1-c1nc(/C=C/c2ccccc2Cl)no1,.,.,7.9µM*,7.9µM*,
COc1ccc(-c2cc3c(=O)n(CC(=O)Nc4cc(C)ccc4C)ccn3n2)cc1,.,.,-11%,-21%,
O=C(O)c1cc(O)c2c(c1)[C@H]([C@H]1c3cc(C(=O)O)cc(O)c3C(=O)c3c(O[C@@H]4OC(CO)C(O)C(O)C4O)cccc31)c1cccc(O[C@@H]3OC(CO)C(O)C(O)C3O)c1C2=O (stereo partly drawn),-3%,7.9µM*,-23%,-21%,
Cc1ccc(C2C(C(N)=S)=C(N)OC3=C2C(=O)CC(C)(C)C3)cc1 (stereo not drawn),-19%,-11%,-5%,-23%,
COCCNC(=O)COc1ccc(C)cc1C,2%,14µM*,.,.,
CCn1cnc2c(=O)oc3ccc(S(=O)(=O)Nc4ccc(OC)cc4)cc3c21,.,.,-17%,?,
O=C(COC(=O)c1ccccc1Nc1ccc(SC(F)F)cc1)NCc1ccco1,-2%,14µM*,.,.,
Cc1ccc2[nH]c(CSc3nnc(NC(=O)c4ccc(Cl)cc4)s3)cc(=O)c2c1,.,.,-4%,12%,
SMILES,ALOX12 inhib,HPGD block,p53ts 32C kill,p53ts 39C tox,others
O=C(Cc1cccs1)N1CCCC(c2nc3c(nnn3Cc3cccc(Cl)c3)c(=O)[nH]2)C1 (stereo not drawn),-16%,6.3µM*,0%,-6%,
C/C(CCc1oc2ccc(Cl)cc2c1-c1ccc(C)o1)=N\O,-20%,32µM*,-10%,-4%,
CN(C)c1ccc(/C=C(\C#N)c2nc3ccccc3c(=O)[nH]2)cc1,.,.,0.32µM*,0.32µM*,
O=C(Cn1cnc2c(nnn2Cc2ccc(F)cc2)c1=O)NCc1ccco1,1%,16µM*,0%,6%,
O=C(CCCc1ccccc1)NCc1ccc(F)cc1,-1%,-10%,.,.,
CN(C)C(=O)c1ccc(-c2nc(NCc3ccccc3)c3ccccc3n2)cc1,0%,?,-9%,-15%,HPGD inh conf=14µM*
CC(C)CCn1cnc2c(cnn2-c2ccc(F)cc2)c1=O,0%,11µM*,-11%,-8%,
O=C(CSc1ncn[nH]1)NC1CC2CCC1C2 (stereo not drawn),-1%,16µM*,7%,15%,
CCOc1cc2[nH]c(=O)n(CCCCC(=O)N3CCN(c4ccccc4OC)CC3)c(=O)c2cc1OCC,.,.,9%,-22%,
COC(=O)c1c(NC(=O)CN2C(=O)c3ccccc3C2=O)sc(Cc2ccc3c(c2)OCO3)c1C,-3%,-12%,.,.,
Cc1cc(C)c(NC(=O)/C=C\C(=O)O)c([N+](=O)[O-])c1,2%,22µM*,.,.,
Cc1ccc(N=C2NC(=O)S/C2=C\c2ccco2)cc1,?,22µM*,.,.,
CCOc1ccccc1NC(=O)c1nnn(CC(=O)Nc2ccccc2CC)c1N,.,.,11%,17%,
Cc1ccc(C2CC2c2n[nH]c(=S)n2-c2ccc(C)cc2)cc1 (stereo not drawn),-13%,?,.,.,
CCOC(=O)C1=C(C)Nc2nc(=S)[nH]n2C1c1ccc(Cl)cc1 (stereo not drawn),-19%,11µM*,.,.,
Cc1ccc(-c2nnc3ccccc3c2C(=O)Nc2ccc(C)c(F)c2)cc1,.,.,3%,-3%,
O=C(OCc1nnc(-c2ccccc2)o1)c1ccco1,-2%,8.9µM*,4%,-6%,
N#Cc1ccccc1Sc1ccccc1C(=O)OCc1nnc(-c2ccccc2)o1,0%,8.9µM*,-12%,-11%,
O=c1c(-c2cccs2)nc2cnc(N3CCNCC3)nc2n1CCc1ccccc1,.,.,?,16µM*,
Cc1cccc(CNC(=O)CSCc2cnn(-c3ccccc3)c2-n2cccc2)c1,.,.,2%,-15%,
CCc1cccc(C)c1NC(=O)c1cc(S(=O)(=O)N2CCN(c3ccccc3)CC2)ccc1F,.,.,16%,-18%,
O=C(Nc1cc(F)ccc1F)C1CCN(C(=O)c2cnn(-c3ccccc3)c2-n2cccc2)CC1,.,.,-2%,-2%,
COc1ccc(NS(=O)(=O)c2ccc3oc4ccccc4c3c2)cn1,-14%,22µM*,21%,17%,
O=C(NCc1cccs1)c1ccc(Cl)s1,4%,16µM*,3%,13%,
Cc1ccc(Cl)cc1NC(=O)Cn1nnc2sc3c(c2c1=O)CCC(C(C)(C)C)C3 (stereo not drawn),.,.,4%,-19%,
CC1C(=O)CCC2[C@]1(C)CCC1[C@]2(C)CC[C@@]2(C)C3CC(C)(C)CC[C@]3(C)CC[C@@]12C (stereo partly drawn),-1%,-1%,4%,-2%,
Cc1ccc(C(=O)CSc2n[nH]c(C)n2)cc1,-25%,?,-6%,-4%,
Cc1ccc(O)c(-c2cc(-c3ccccc3[N+](=O)[O-])[nH]n2)c1,-10%,4.5µM*,.,.,
CCN1CCN(C(=S)c2ccc([N+](=O)[O-])cc2)CC1,-3%,25µM*,-10%,7%,
CCOC(=O)c1cccc(NC(=O)c2cnccn2)c1,3%,?,-2%,-10%,

# Source: PubChem BioAssay (National Center for Advancing Translational Sciences (NCATS))
